Measurements published in the supplement of paper PMC13380429.

Test system: Vero E6 infected with SARS-CoV-2
Test: inhibition of SARS-CoV-2 cytopathic effect; higher = more antiviral protection, active = above 15
Settings: 48 h

Measured: inhibition of SARS-CoV-2 cytopathic effect

c1cnc2c([O][Ga]([O]c3cccc4cccnc34)[O]c3cccc4cccnc34)cccc2c1 [gallium-triquinolin-8-olate]
inactive: 1 nM -0.23% | 8.33 nM 1.56% | 100 nM -0.49% | 833.33 nM 4.98% | 10000 nM 3.63%

C=CCN1C[C@H](C)N([C@H](c2ccc(C(=O)N(CC)CC)cc2)c2cccc(O)c2)C[C@H]1C
inactive: 1 nM 0.51% | 8.33 nM 2.94% | 100 nM -0.07% | 833.33 nM -0.38% | 10000 nM -1.22%

Cc1cc(OI)c(C(C)C)cc1-c1cc(C(C)C)c(OI)cc1C [thymol-iodide]
inactive: 1 nM -1.11% | 8.33 nM -0.04% | 100 nM -0.16% | 833.33 nM 1.69% | 10000 nM -2.32%

O=C(/C=C/c1ccccc1)NC(NC(=S)Nc1cccc2cccnc12)C(Cl)(Cl)Cl (stereo not given) [salubrinal]
inactive: 1 nM 3.2% | 8.33 nM 0.1% | 100 nM 1.16% | 833.33 nM -0.28% | 10000 nM 1.23%

O=C(N[C@H]1CCN(C(=O)c2cc(C(F)(F)F)cc(C(F)(F)F)c2)[C@H](Cc2ccc(Cl)cc2)C1)c1ccnc2ccccc12
inactive: 1 nM -1.66% | 8.33 nM -1.32% | 100 nM 1.01% | 833.33 nM 2.87% | 10000 nM 0.89%

CC(C)NC(=O)c1ccc(C#Cc2ccncc2)cn1
inactive: 1 nM -1% | 8.33 nM 1.41% | 100 nM 2.79% | 833.33 nM 1.58% | 10000 nM 13.2%

CCS(=O)(=O)N1CCC[C@@H]2CN3CCc4cc(OC)ccc4[C@@H]3C[C@@H]21
inactive: 1 nM -0.74% | 8.33 nM 1.49% | 100 nM 0.02% | 833.33 nM 5.17% | 10000 nM -0.18%

CCOC(=O)[C@H](C)C[C@@H](Cc1ccc(-c2ccccc2)cc1)NC(=O)CCC(=O)O [sacubitril]
inactive: 1 nM -3.45% | 8.33 nM -0.1% | 100 nM -1.3% | 833.33 nM -3.34% | 10000 nM 2.18%

CCOC(=O)n1ccn(C)c1=S [carbimazole]
inactive: 1 nM -1.34% | 8.33 nM -2.13% | 100 nM -2.63% | 833.33 nM -3.71% | 10000 nM 1.38%

Cn1cc(-c2ccc3nnc(C(F)(F)c4ccc5ncccc5c4)n3n2)cn1
inactive: 1 nM 0.45% | 8.33 nM 2.96% | 100 nM 4.23% | 833.33 nM 0.5% | 10000 nM 6.76%
